Measurements from PubChem BioAssay AID1347120 (National Center for Advancing Translational Sciences (NCATS), 2019).
Out of some 390,000 compounds screened, about 930 (0.24%) were called active. Not shown: some 5% with an inconclusive outcome. The sample holds actives, similar compounds and a random draw of the others, so the mix is not that of the screen. Calls come from the whole dose curve; as a rule, active = well fitted activation curve with a large enough effect; inconclusive = small, poorly fitted or top-dose-only effect; inactive = no such curve, though single readings can be large or run the other way.

Experiment: qHTS for Suppressors of FUS Proteinopathy: Primary screen using FUS-linked yeast assay; note: nearly all actives have a fitted effect of over 55% in size;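 for growth rescue (activation): plate controls were DMSO vehicle for no effect and reference control for full effect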
Details: S. cerevisiae FUS-expressing, OD600, 24 h; Potency: growth rescue; series mostly up to 76.6 µM; growth rescue (activation): at the top concentration
Excerpt: Several widespread neurodegenerative diseases, including Alzheimer disease, Huntington disease, Frontotemporal Lobar Degeneration (FTLD) and Amyotrophic Lateral Sclerosis (ALS), share a common pathological feature, namely accumulation of specific protein aggregates in diseased tissue. These diseases which is associated with protein misfolding (proteinopathies) have become increasingly problematic as the population ages and life expectancies are extended. Most proteinopathies are currently incurable, a situation confounded by the fact that the basis of neurodegeneration is generally poorly understood. There exists urgent and significant need to find therapeutics that can inhibit the toxicity associated with protein aggregation. A novel approach to understand the underlying mechanisms of neurodegenerative diseases has recently emerged in which the disease conditions are modeled in the yeast (Saccharomyces cerevisiae), a tractable eukaryotic organism with conserved protein quality control mechanisms. Yeast offers quick and reliable genetic manipulations and can be easily tailored to high-throughput screening (HTS).
For this project, a yeast model of the FUS proteinopathies (a spectrum of neurodegenerative diseases that include ALS and a subtype of FTLD) was generated and employed. The cytoplasmic accumulation of the DNA/RNA-binding protein FUS (also known as TLS) is causative to both familial and sporadic forms of ALS and FTLD. This yeast model recapitulates neuronal pathology by showing severe cytotoxicity associated with cytoplasmic accumulation of FUS aggregates and a specific interaction between FUS and TDP-43, another ALS-associated protein. […] Specifically, the cellular accumulation of misfolded FUS that disrupts RNA homeostasis in both yeast and higher eukaryotes. This model was validated to be suitable for quantitative HTS (qHTS) use for finding genetic or chemical factors that restore growth. […] Identified compounds that inhibits FUS-yeast toxicity is flagged, re-acquired, and validated for further investigation and optimization.
NIH Chemical Genomics Center [NCGC]
NIH Molecular Libraries Probe Production Centers Network [MLPCN]
Assay Submitter (PI): Frank Shewmaker PhD, Uniformed Services University of the Health Sciences
Compound CP55940 was used as the positive control. Column 1 was treated with CP55940 titration from 92uM (final concentration, 1:2 dilution), while Column 2 was treated with top dose 92uM. Columns 3 and 4 were treated with DMSO only as negative control to assess background and noise signal.
Four hundred fifty microliter of cultured yeast (in 20mL rich medium) provided by Dr. Shewmaker lab was incubated at 30C at 99% humidity for 3hr. The culture was then spun down at 4000rpm for 5min and the cell pellet was resuspended in 2mL of Sdmin Media + ALU(330) + 2.5% Raffinose. One hundred microliter of the suspension was added to 900uL of water and OD of the solution was obtained. Twenty mL of responding medium (provided by Shewmaker lab) + 2.5% raffinose was added to ensure cell density of 0.1; the solution was incubated overnight. Working cell solution (FUS-yeast in Sdmi + Sdmi + 1X ALU + 2% galactose media) was prepared (final OD at 0.005) and 3uL was dispensed in a 1536-well Aurora high based clear bottom assay plates. Controls and library compounds (at various final concentrations from 40uM to 0.32uM) were added using a 1536-well pin array using the Kalypsys pin-tool. The plates were then incubated for 24hrs in a cell-culture incubator (30C; 99% humidity). Absorbance at 600nm was then read using the PerkinElmer ViewLux plate reader.
Potency is the fitted concentration of half-maximal effect.

Structure (SMILES) | growth rescue (activation) | Potency
COC(=O)c1ccccc1NC(=O)C(Cc1ccccc1)N1Cc2ccccc2C1=O (stereo not drawn) | 20.6% (inactive) | 
COc1ccc(-c2cn3c(n2)sc2cc(C(=O)Nc4ccc(F)cc4)ccc23)cc1 | 0.0987% (inactive) | 
CCN(c1ccc2c(c1)OCO2)S(=O)(=O)c1cc(Br)cc2c1N(C(=O)C1CC1)CC2 |  | 17.8 µM (active)
Cn1c(=O)[nH]c(=O)c2c1nc(CN(Cc1ccccc1)Cc1ccccc1)n2CCN1CCOCC1 | 18.2% (inactive) | 
Cc1oc2ccc(O)c(CN3CCCCC3)c2c1C(=O)Nc1cccc(C(F)(F)F)c1 | 24.9% (inactive) | 
Cc1ccc(CNC(=O)CCC(=O)N2Cc3ccccc3Oc3ncccc32)cc1 | -4.72% (inactive) | 
CCc1cccc(NC(=O)c2cc(-c3ccccc3)n[nH]2)c1 | -10.8% (inactive) | 
O=C1N[C@@H](c2ccccc2)COC(=O)[C@H](Cc2ccc(F)cc2)C/C=C\C[C@@H]1CC(=O)N(CCO)Cc1ccccc1 |  | 22.4 µM (active)
Cc1cc(/C=N/NC(N)=O)c(C)n1C1CCCCC1 |  | 22.4 µM (active)
CN(C)S(=O)(=O)c1cccc(NC(=O)COc2ccc3ccccc3c2)c1 |  | 22.4 µM (active)
COc1ccc(Cc2nc3ccc(C(=O)NCc4ccccc4C)cc3o2)cc1 | 6.51% (inactive) | 
O=C(Nc1c(C(=O)N2CCN(c3ccc(F)cc3)CC2)oc2ccccc12)c1ccco1 | 38.7% (inactive) | 
C#CCOCCOCCOCCNc1nc(N2CCN(C(=O)[C@H](CCC(=O)O)n3cc(C(N)CO)nn3)CC2)nc(N2CCN(C(=O)[C@H](Cc3ccc(O)cc3)n3cc(C(N)[C@H](C)CC)nn3)CC2)n1 (stereo partly drawn) | 11.9% (inactive) | 
COC(=O)CN1C(=O)CSc2ccc(S(=O)(=O)Nc3cc(C)ccc3C)cc21 | 23% (inactive) | 
COC(=O)[C@]12C[C@H](CC(=O)N3CCOCC3)C(=O)N(Cc3ccc(Cl)cc3Cl)C1=C[C@H](COCc1ccccc1)O[C@@H]2C | 10.6% (inactive) | 
CCN(CC(=O)Nc1cccc(S(N)(=O)=O)c1)Cc1nc2ccccc2c(=O)[nH]1 | -6.78% (inactive) | 
CCOc1ccc(C(=O)Nc2ccc3nc4c(c(Nc5ccccc5OC)c3c2)CCCC4)cc1 | 36.6% (inactive) | 
CC(C)(C)OC(=O)C[C@@H]1C/C=C\C[C@@H](CC(=O)N(CCO)Cc2ccccc2)C(=O)N[C@H](Cc2ccccc2)COC1=O | 42.3% (inactive) | 
CCNC(=O)Cn1nc(C)n2c(cc3c(OC)cccc32)c1=O | -9.14% (inactive) | 
CCN(c1ncnc2c1cnn2-c1ccc(C)cc1)C1CCCCC1 | -6.13% (inactive) | 

Structure (SMILES) | growth rescue (activation) | Potency
CCN1C(=O)[C@H]2[C@@H](c3ccc(-c4ccc(F)cc4)cc3)N[C@@](Cc3ccccc3)(C(=O)OC)[C@H]2C1=O |  | 11.2 µM (active)
CCOC(=O)c1c(NC(=O)c2ccc(S(=O)(=O)N(CC)CC)cc2)sc2c1CCCCC2 | -13.5% (inactive) | 
COc1ccc(S(=O)(=O)Nc2cccc3c2O[C@H](CN(C)S(=O)(=O)c2ccc(OC)cc2)[C@@H](C)CN([C@H](C)CO)C3=O)cc1 | 44.3% (inactive) | 
Cc1cccc(NC(=O)c2ccc(F)c(S(=O)(=O)N(C)C3CCCCC3)c2)c1 | 35.4% (inactive) | 
COc1ccc(S(=O)(=O)N(C)C[C@H]2Oc3c(NC(=O)Nc4ccc5c(c4)OCO5)cccc3C(=O)N([C@H](C)CO)C[C@@H]2C)cc1 |  | 25.1 µM (active)
Cc1cccc(Cn2c(SCc3ccc(C(=O)N4CCC(C)CC4)cc3)nc3ccncc32)c1 | 22.7% (inactive) | 
O=C(CNC(=O)Cc1ccccc1)NCC(=O)OCC(=O)c1ccccc1Cl | 22.9% (inactive) | 
COc1ccc(OC)c(-n2nnc(-c3nc(-c4cc(OC)c(OC)c(OC)c4)no3)c2C)c1 | 18.3% (inactive) | 
Cc1ccc(NC(=O)CSc2nc3c([nH]c4ccccc43)c(=O)n2-c2ccccc2)c(C)c1 | 13.6% (inactive) | 
Cc1cccc(NC(=O)N(Cc2cc3cc(C)cc(C)c3[nH]c2=O)CC2COCCO2)c1 (stereo not drawn) |  | 35.5 µM (active)
CCOC(=O)C1CCCN(C(=O)c2ccc3c(c2)sc2nc(-c4ccc(CC)cc4)cn23)C1 (stereo not drawn) | 19.2% (inactive) | 
COc1cccc(-n2c(=O)c3c(C)c(C(=O)N(C)C)sc3n(Cc3cccc(C)c3)c2=O)c1 | 17.2% (inactive) | 
COc1cccc(NC(=O)N2CCN(C(=O)c3nsc4ccccc34)CC2)c1 | 11.1% (inactive) | 
CCN1CCN(c2cc(C)c3cc(NC(=O)c4cc(Cl)ccc4OC)ccc3n2)CC1 | 10.2% (inactive) | 
COC(=O)[C@]12C[C@H](CC(=O)NCCc3ccccc3OC)C(=O)N(Cc3ccco3)C1=C[C@H](C(C)C)O[C@@H]2C1CC1 | 40.9% (inactive) | 
C#CCOCCOCCOCCNc1nc(N2CCN(C(=O)CCCCCCCCCCNC(=O)[C@H]([C@@H](C)CC)n3cc(CCCCN=C(N)N)nn3)CC2)nc(N2CCN(C(=O)CCCCCCCCCCNC(=O)[C@H](CO)n3cc(CCCSC)nn3)CC2)n1 |  | 3.16 µM (active)
Cc1cccc(CCNC(=O)c2ccc3c(c2)nc2n3CCC(C)C2)c1 (stereo not drawn) | -6.88% (inactive) | 
CC(=O)c1cccc(Nc2ccc3cc(S(=O)(=O)N4CCC(C)CC4)ccc3n2)c1 | -8.08% (inactive) | 
COc1ccc(-c2cc(-c3nc(-c4cc(OC)c(OC)c(OC)c4)no3)[nH]n2)c(OC)c1 | 17.9% (inactive) | 
COC(=O)c1ccc(NC(=O)CCc2c(C)nn(-c3ccc(N4CCCC4)nn3)c2C)cc1 | 14.5% (inactive) | 

Structure (SMILES) | growth rescue (activation) | Potency
O=C(COc1ccccc1Cl)Nc1ccc2nc(SCC(=O)N3CCCC3)sc2c1 | 12.6% (inactive) | 
CCOc1ccc(-c2cc3c(=O)n(CC(=O)NCc4ccc(OC)cc4)ccn3n2)cc1 | -11.9% (inactive) | 
COc1ccc(CCNC(=O)c2ccc3c(c2)sc2nc(-c4ccc(C)cc4)cn23)cc1OC | 5.69% (inactive) | 
CCCCn1c(N)c(N(CCC(C)C)C(=O)COC(=O)c2ccc(CC)cc2)c(=O)[nH]c1=O | 35.6% (inactive) | 
O=C(Nc1nc2c(s1)CCCC2)c1ccccc1F | 15.6% (inactive) | 
CCc1ccc(NC(=O)CCCc2nnc3n(CCCOC)c(=O)c4sccc4n23)cc1 | 7.44% (inactive) | 
COP(=O)(O)CNC(=O)OCc1ccccc1 | -20.6% (inactive) | 
COc1ccc(CNC(=O)CC2Oc3ccc(C)cc3NC2=O)cc1 (stereo not drawn) | 18.9% (inactive) | 
CCN1CCN(CCCNC(=O)c2ccc3c(c2)sc2nc(-c4ccc(OC)cc4)cn23)CC1 | 17.2% (inactive) | 
CCCCCN(C(=O)CCC(=O)OCC(=O)NC1CCC(C)CC1)c1c(N)n(CCCC)c(=O)[nH]c1=O (stereo not drawn) |  | 31.6 µM (active)
COC(=O)[C@]12C[C@H](CC(=O)NCC34CC5CC(CC(C5)C3)C4)C(=O)N(Cc3ccc(Cl)cc3Cl)C1=C[C@H](COCc1ccccc1)O[C@@H]2C | 31.5% (inactive) | 
CCC(C(=O)Nc1cccc(-c2nc3cccnc3s2)c1C)c1ccccc1 (stereo not drawn) | -6.93% (inactive) | 
COC(=O)[C@@]12CCCCC=C1N(CCc1ccc(Cl)cc1)C(=O)[C@H]2CC(=O)NCc1ccc(OC)c(OC)c1 | 39.4% (inactive) | 
Cc1ccc2[nH]c(=O)c(CN(CC3COCCO3)C(=O)Nc3ccccc3C)cc2c1 (stereo not drawn) | -6.95% (inactive) | 
Cc1c(Cl)cccc1NC(=O)C(=O)NCCc1csc2nc(-c3ccccc3F)nn12 | 22.4% (inactive) | 
COc1ccccc1-c1cc(C(F)(F)F)nc(S(=O)(=O)CCCC(=O)Nc2ccc(F)cc2F)n1 | 18.6% (inactive) | 
Cc1ccc(NC(=O)c2cc(S(=O)(=O)NCCC3=CCCCC3)ccc2F)cc1C | 15.8% (inactive) | 
CC(C)NC(=O)Nc1cccc2c1O[C@@H](CN(C)S(=O)(=O)c1ccc(F)cc1)[C@@H](C)CN([C@H](C)CO)C2=O | 21% (inactive) | 
